Screening results as filed in PubChem BioAssay.
HPGD inh: blocks human HPGD enzyme activity | 4.3% of 150,000 active | purified HPGD, NADH fluorescence kinetic, PGE2 substrate | P15428 | Potency, µM, inactives show at the top dose activity change, negative = inhibition, most hits filed as inhibitors; note: potency is the fitted concentration of half-maximal effect
Target sequence (P15428 whole entry, looked up): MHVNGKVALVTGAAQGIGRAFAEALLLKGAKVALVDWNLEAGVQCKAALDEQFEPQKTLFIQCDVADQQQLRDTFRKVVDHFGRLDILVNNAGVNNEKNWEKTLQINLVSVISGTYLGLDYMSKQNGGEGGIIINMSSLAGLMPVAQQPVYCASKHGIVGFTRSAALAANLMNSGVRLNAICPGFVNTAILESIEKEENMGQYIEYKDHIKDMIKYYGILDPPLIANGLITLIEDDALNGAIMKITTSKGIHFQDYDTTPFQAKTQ
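20 nM HPGD preincubated 15 min at room temperature with compound in 50 mM Tris-HCl pH 8, 0.01% Tween 20. Started with 1 mM NAD+ and 30 uM prostaglandin E2; NADH fluorescence (360/450 nm) read 5 times over 30-s intervals, last minus first.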
Lamin A splicing: LMNA splicing modulation; HeLa LMNA splicing GFP/RFP minigene ratio, 48 h; Potency, µM (doses to about 46.1 µM), for inactives: at the highest dose ratio change, negative = inhibition, actives largely listed as inhibitors; 0.01% of 200,000 active; active = well fitted inhibition curve with a large enough effect in the signal ratio, with a control signal flat, not every such curve was filed as active; inconclusive = small, poorly fitted or top-dose-only effect, or effect the other way, or a change in a side signal; the % refers to the signal ratio; note: potency is the fitted concentration of half-maximal effect
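S3 HeLa cells stably expressing lamin A-EGFP splicing minigene plus DsRed2, 600 cells/well, 48 h compound exposure at 37C. Laser-scanning cytometry; analysed as GFP (500-530 nm)/RFP (575-640 nm) total intensity ratio; 0.5% DMSO vehicle.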
KinaseGlo FLuc: counter-screen: inhibitors of Kinase-Glo firefly luciferase. Q27757. Kinase-Glo luciferase, ATP luminescence, 8 min. Potency, µM (series often up to 38.3 µM), for the others: at the highest dose activity change, negative = inhibition, actives largely listed as inhibitors. 0.28% of 200,000 active; active = well fitted inhibition curve with a large enough effect; inconclusive = small, poorly fitted or top-dose-only effect; note: potency is the fitted concentration of half-maximal effect; nearly all actives have a fitted effect of over 60% in size
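Luminescence was the read-out, taken after 8-minute incubation at ambient temperature. Luciferase turned over luciferin with 10 uM ATP in imidazole pH 7.2 buffer containing KCl, MgCl2, Tween 20 and BSA.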
ALDH1A1 inh: inhibitors of human aldehyde dehydrogenase 1A1. P00352. Purified ALDH1A1, NADH fluorescence, propionaldehyde substrate. Potency, µM (series often up to 75.3 µM), inactives show top-dose activity, negative = inhibition, actives largely listed as inhibitors. 7.3% of 220,000 active;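 note: potency is the fitted concentration of half-maximal effect; plate controls were no enzyme wells and a reference inhibitor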
IMPase cell inh: membrane-permeable compound that blocks inositol monophosphatase; CHO-M1 cells, IP1 accumulation, HTRF TR-FRET ratio; inhibition (IP1 accumulation), % at 46.1 µM; P97697; 120,000 tested, under 10 active; active = well fitted curve in the direction sought with a large enough effect in the signal ratio, not every such curve was filed as active; inconclusive = small, poorly fitted or top-dose-only effect, or a change in a side signal; inactive = no such curve, though single readings can be large or run the other way; the % refers to the signal ratio;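 note: cells stimulated with carbachol in lithium chloride buffer; plate controls were DMSO basal wells for no effect and reference inhibitor wells for full effect; higher means more IMPase inhibition seen as more IP1 and lower FRET ratio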
Target sequence (P97697 whole entry, looked up): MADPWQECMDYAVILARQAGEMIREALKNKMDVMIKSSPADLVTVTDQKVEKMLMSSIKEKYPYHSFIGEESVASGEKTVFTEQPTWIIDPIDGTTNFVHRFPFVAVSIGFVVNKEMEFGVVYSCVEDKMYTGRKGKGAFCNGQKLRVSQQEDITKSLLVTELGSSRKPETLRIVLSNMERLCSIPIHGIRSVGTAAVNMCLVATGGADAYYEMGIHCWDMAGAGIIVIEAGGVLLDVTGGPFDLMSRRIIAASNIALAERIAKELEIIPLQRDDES
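CHO-M1, 2000 cells/well, cultured 16–30 h; cpd up to 46 uM; carbachol (50 uM solution, stimulation buffer w/ 50 mM LiCl, pH 7.4), 30 min 37C; IP-One TR-FRET, 10 min RT; Ex 320/Em 665, 620; Hill-fit AC50.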
PNC inhibitor: blocks assembly of the perinucleolar compartment. PC3M PTB-GFP, PNC prevalence imaging, 16 h; hits give low values. activity change (PNC), negative = inhibition, % at 10 µM. 3.1% of 140,000 active. AID 2417;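 active = readout at or below -70, meaning at least 70% loss of cells showing the perinucleolar compartment, a nuclear body marking cancer cells; inconclusive = readout between -30 and a set limit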;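 note: plate controls were DMSO wells for no effect and camptothecin positive control wells for full effect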
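PC3M cells stably expressing PTB-GFP, 750–1000 cells/well, treated 16 h at 37 °C with compound (23 nl of library stock), in duplicate. After paraformaldehyde fixation and Hoechst stain, imaged at 20x; PNC prevalence scored by image analysis.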
Starred values were filed as active, the others as inactive; u = inconclusive; x = not tested or not shown; [ ] = another dose, or the depositor's remark. In the library only some 10% were active in any assay of this set; here they are far more common. Unless noted, calls come from the whole dose curve; as a rule, active = well fitted inhibition curve with a large enough effect (not every such curve was filed as active); inconclusive = small, poorly fitted or top-dose-only effect, or another doubt; inactive = no such curve, though single readings can be large or run the other way. Unless noted, % is set by controls: 0 for no effect and ±100 for the full control effect.

SMILES	HPGD inh	Lamin A splicing	KinaseGlo FLuc	ALDH1A1 inh	IMPase cell inh	PNC inhibitor
Cc1ccc(C)c2sc(NC(=O)c3ccc(S(=O)(=O)N4CCC(C)CC4)cc3)nc12	x	5%[46 µM]	x	x	x	x
COc1cccc(Nc2ncc3ncc(=O)n(C)c3n2)c1	x	-10%	x	-15%	x	x
Cn1c(OCc2ccco2)nc2c1c(=O)n(Cc1ccc(Cl)c(Cl)c1)c(=O)n2C	-16%	-18%	1%	25µM*	5	28
CC1CCN(C(c2ccc(N(C)C)cc2)c2nnnn2Cc2ccccc2)CC1 (stereo not given)	-12%	10%	2%	8.9µM*	-1	1
O=C1C2C3c4ccccc4C(c4ccccc43)C2C(=O)N1Cc1ccco1 (stereo not given)	x	u	x	-6%	10	-6
COc1ccccc1Nc1nc2ccc(Cl)cc2nc1-n1nc(C)cc1C	x	x	x	x	1	x
COc1ccc(C(=O)n2nc(C)c(Br)c2C)cc1	-8%	4%	-4%	10µM*	7	u
O=C1/C(=C\c2ccco2)SC(=S)N1Cc1ccccc1	-21%	u	-1%	14µM*	11	-9
O=C(NCc1ccccc1Cl)C1CCC(CNS(=O)(=O)c2ccc(Cl)cc2)CC1 (stereo not given)	x	19%[46 µM]	x	x	x	x
CCNc1nc(N)nc(Oc2ccc(OCCOc3ccccc3)nn2)n1	25µM*	-8%	5%	2%	u	12
C[C@H]1CN(S(=O)(=O)c2cccc3cnccc23)CCN1	x	x	x	x	-5	x
Cc1cccc(NC(=S)NN2CCN(C)CC2)c1C	-8%	24%	2%	20%	-1	51
COC(=O)c1sccc1S(=O)(=O)N(CC(=O)NCc1ccc(F)cc1)c1ccccc1	x	-15%[46 µM]	x	x	x	x
CCOC(=O)c1c(C)c(C(=O)N2CCCCCC2)c(C)n1CC	13µM*	-14%	-2%	0%	-3	23
CCOC(=O)c1sc(NC(=O)CSc2n[nH]c(-c3ccncc3)n2)c(C#N)c1C	5µM*	u	-4%	35µM*	14	34
O=C(NCc1ccco1)c1ccc2c(=O)n(CC3CCCO3)c(=S)[nH]c2c1 (stereo not given)	-13%	0%	0%	3.2µM*	-1	-22
Cc1occc1C(=O)Nc1ccc(S(=O)(=O)N2CCCC2)cc1	-12%	u	-5%	u	3	-3
Cc1ccc(N2CC(NC(=O)C3CCCCC3)CC2=O)cc1 (stereo not given)	x	-5%[46 µM]	x	x	x	x
CCCCNC(=O)CSc1nc2cc3c(cc2c(=O)n1CCCC(=O)NCc1ccc2c(c1)OCO2)OCO3	x	15%[46 µM]	x	x	x	x
COc1ccc(NC(=O)Nc2ccc3c(c2)CCC3)cc1OC	x	x	0%	4%	x	x
Cn1c(CCCOc2ccc(Cl)cc2Cl)nnc1SCC(=O)Nc1ccc(F)c(Cl)c1	0%	1%	-1%	5%	x	53
CCC(C)NC(=O)C1CCC(=O)N(c2ccc3c(c2)OCO3)C1c1ccc(OC)cc1 (stereo not given)	-1%	-8%	-1%	6.3µM*	-4	-18
COc1ccccc1CN(Cc1cc2cc(C)ccc2[nH]c1=O)Cc1nnnn1CC1CCCO1 (stereo not given)	-14%	1%	3%	u	-2	42
Cc1ccc(OCC(=O)Nc2ccccc2C(=O)OCc2cc(=O)n3c(C)csc3n2)cc1	x	19%[46 µM]	x	x	x	x
O=C1CCCC(=O)C1=Cc1c[nH]c2ccccc12	22µM*	u	-1%	u	-5	21
SMILES	HPGD inh	Lamin A splicing	KinaseGlo FLuc	ALDH1A1 inh	IMPase cell inh	PNC inhibitor
Nc1c(-c2ccc(Cl)cc2)cnc2ncnn12	-13%	-2%	5%	18%	1	-109*
CCOCC(=O)Nc1nc2ccc(OCC)cc2s1	-5%	-4%	-21%	16µM*	2	u
Cn1c(=O)[nH]c(=O)c2c1nc(N1CCCCCC1)n2CCCSc1nnnn1-c1ccccc1	-28%	4%	-4%	2.5µM*	x	5
COc1ccc(Nc2nc3ccccc3c3nnc(C)n23)cc1Cl	x	x	x	x	1	x
CCOC(=O)C1=C(C)NC(=O)NC1c1ccc(-c2ccccc2F)o1 (stereo not given)	6%	u	0%	20µM*	x	u
COc1ccc(CN(C)C2c3ccccc3-c3ccccc32)cc1	x	-22%	x	-21%	0	-91*
